In the library only some 14% were active in any assay of this set; here they are far more common.
Pf growth 96h: Primary qHTS for delayed death inhibitors of the malarial parasite plastid, 96 hour incubation | P. falciparum luciferase reporter growth, 96 h | Potency, µM (doses to about 28.7 µM), hits mostly inhibitors | 320,000 tested, 6.9% active | AID 504834, 2011
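Readout is luminescence from an integrated firefly luciferase in P. falciparum. Red cells, 2% hematocrit and 0.05% parasitemia final, were cultured with compound through two parasite generations (96 hours) at 37 C, 5% CO2.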
Pf growth 48h: Primary qHTS for delayed death inhibitors of the malarial parasite plastid, 48 hour incubation. 310,000 tested, 5.9% active. P. falciparum luciferase growth in erythrocytes, 48 h. Potency, µM (highest dose often 28.7 µM), usual class: inhibitors
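Growth was read as firefly luciferase luminescence after a 48 h, 37 C, 5% CO2 exposure of compounds to reporter-bearing P. falciparum cultures (0.1% parasitemia, 2% hematocrit final) in Albumax-supplemented RPMI 1640.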
HCMV antiviral: qHTS Assay for inhibitors of the human cytomegalovirus (HCMV); HFF cells, HCMV-luciferase reporter, 72 h; hits give low values; activity change, negative = inhibition, % at 57.5 µM; 410,000 tested, 4.5% active; AID 1259415, 2018; in the data active = activity change below about -60%; inconclusive = no clear call, values can overlap the other calls; inactive = above about -39%
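HFF cells seeded 16 h at 37C, treated with compounds, infected with luciferase-reporter HCMV at MOI 1 PFU/cell; luciferase read at 72 h post infection, normalized to buffer-only and Salinomycin controls.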
FBPA Giardia inh: qHTS Assay for Inhibitors of Fructose-1,6-bisphosphate Aldolase from Giardia Lamblia. A8B2U2. purified Giardia FBPA. Potency, µM (series often up to 59.6 µM), actives largely listed as inhibitors. 290,000 tested, 0.71% active. AID 2451, 2010; note: nearly all actives have a fitted effect of over 55% in size
Target sequence (A8B2U2 whole entry, looked up): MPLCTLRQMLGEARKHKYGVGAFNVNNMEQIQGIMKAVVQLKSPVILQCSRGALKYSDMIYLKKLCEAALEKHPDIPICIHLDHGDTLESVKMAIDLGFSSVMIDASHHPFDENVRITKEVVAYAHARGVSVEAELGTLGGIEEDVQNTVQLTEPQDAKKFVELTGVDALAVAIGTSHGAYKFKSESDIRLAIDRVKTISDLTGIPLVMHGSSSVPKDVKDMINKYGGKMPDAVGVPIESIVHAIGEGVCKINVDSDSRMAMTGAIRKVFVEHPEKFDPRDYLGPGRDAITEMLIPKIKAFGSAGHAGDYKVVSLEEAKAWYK
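40 nM FBPA preincubated 10 min at RT with compound (up to 57.5 uM final), then substrate plus GAPDH/TPI/NAD/arsenate coupling and diaphorase/resazurin added. Fluorescence read after 20 min at RT, 525/598 nm.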
Sm TGR block: qHTS Assay for the Inhibitors of Schistosoma Mansoni Peroxiredoxins | Schistosoma mansoni thioredoxin glutathione reductase (TGR), Q962Y6 | purified TGR, DTNB reduction, TNB absorbance 405 nm | Potency, µM (top dose mostly 114 µM), actives largely listed as inhibitors | 360,000 tested, 3% active; note: nearly all actives have a fitted effect of over 60% in size
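TGR 20 nM + NADPH 100 uM (dispensed conc.), cpd preinc 15 min RT; start with NADPH (500 uM addition) then DTNB (15 mM addition). Kinetic TNB absorbance, 405 nm filter. Four-parameter Hill fit across titration.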
Of the large screens only hits and unclear results are named; the others gave an inactive call. Unless noted, calls come from the whole dose curve; as a rule, active = well fitted curve in the direction sought with a large enough effect; inconclusive = small, poorly fitted or top-dose-only effect, or another doubt; inactive = no such curve, though single readings can be large; an effect the other way counts as inactive or inconclusive.

Cc1ccc(S(=O)(=O)NN=Cc2ccc(N3CCOCC3)cc2)cc1[N+](=O)[O-]	none (no result: Pf growth 96h, Pf growth 48h, FBPA Giardia inh, Sm TGR block)
Cc1cccc(CNC(=O)CSCc2cnn(-c3ccccc3)c2-n2cccc2)c1	none (no result: Pf growth 96h, Pf growth 48h, FBPA Giardia inh)
CCN1C(=O)S/C(=C/c2c(OCc3ccc(C(=O)O)cc3)ccc3ccccc23)C1=O	Pf growth 96h 6.57µM, Pf growth 48h inconclusive
COc1ccc(CCNC(=O)C(=O)NCC(c2cccs2)S(=O)(=O)c2ccc(C)cc2)cc1 (stereo not drawn)	none (no result: Pf growth 96h, Pf growth 48h, FBPA Giardia inh)
Cc1cc(C(=O)C(C)Cl)c(C)n1Cc1ccco1 (stereo not drawn)	Sm TGR block 28µM
O=C(Cc1ccc(-n2c(=O)c3ccccc3n(Cc3ccccc3F)c2=O)cc1)NCC1CCCO1 (stereo not drawn)	Pf growth 96h 4.65µM
Cc1ccnc(NS(=O)(=O)c2ccc(NC(=O)C(C)(C)C)cc2)n1	Pf growth 48h 1.9µM
O=C(NCC(F)(F)F)Nc1cccnc1	Pf growth 96h 15µM
CCOC(=O)C1CCCN(C(=O)Cn2c(=O)c3cccn3c3cccnc32)C1 (stereo not drawn)	Pf growth 96h 10µM (no result: FBPA Giardia inh)
Cc1ccsc1/C=N\NC(=O)CCc1c(C)n[nH]c1C	none (no result: Sm TGR block)
c1cc[n+](CCC[n+]2ccccc2)cc1	HCMV antiviral -102, Sm TGR block inconclusive
Nc1ncnc2c1ncn2CCOc1ccccc1	none
Oc1ccc2ccccc2c1C=NC1CCCCC1	Pf growth 96h inconclusive, Pf growth 48h inconclusive, FBPA Giardia inh inconclusive, Sm TGR block 40µM
Cc1ccccc1NC(=O)C[n+]1cc(-c2ccccc2)n2c1CCC2	Pf growth 96h 5.9µM, Pf growth 48h inconclusive
COC(=O)CNC(c1ccccc1)c1cc(C)ccc1NC(=O)CNC(=O)OCc1ccccc1 (stereo not drawn)	Pf growth 48h 13µM (no result: Pf growth 96h)
[N-]=[N+]=Nc1nc2c(N)ncnc2n1C1OC(CO)C(O)C1O (stereo not drawn)	none (no result: Pf growth 96h, Pf growth 48h, HCMV antiviral, Sm TGR block)
O=C(NCC(=O)N(c1ccc(F)cc1)C(C(=O)NC1CCCC1)c1ccncc1)c1ccco1 (stereo not drawn)	none
COc1ccc(C2=NN(C(=O)CSc3nc4ccccc4s3)C(c3ccc(F)cc3)C2)cc1 (stereo not drawn)	Pf growth 96h inconclusive, Pf growth 48h inconclusive, HCMV antiviral inconclusive
O=C(NCc1ccc(Cl)cc1)c1ccc(S(=O)(=O)N2CCCCC2)cc1	Pf growth 96h inconclusive, Pf growth 48h inconclusive (no result: FBPA Giardia inh)
COc1ccc(OC)c(Cc2nnc(CCC(=O)NC3CCCCC3)o2)c1	Pf growth 96h 13µM
COc1ccc(Nc2cc3c(cn2)ncn3Cc2ccccc2)c(C)c1	none (no result: Pf growth 96h, Pf growth 48h, FBPA Giardia inh, Sm TGR block)
COc1ccc(/C=C2\Sc3ccc(C(=O)N4CCCC4)cc3N(C)C2=O)cc1OC	Pf growth 96h inconclusive, Pf growth 48h 2.3µM (no result: HCMV antiviral, FBPA Giardia inh)
OC(CNCc1ccc(-c2ccccc2)cc1)c1ccccc1 (stereo not drawn)	Pf growth 48h inconclusive
COC(=O)c1sc(SC)c(S(=O)(=O)C(C)C)c1N	Pf growth 48h inconclusive
CCC(=O)N1CCc2cc(CNC(=O)c3ccc(F)cc3)ccc21	none (no result: Pf growth 96h, Pf growth 48h, FBPA Giardia inh)
COc1ccc(C(=O)N2CCC3(CCCN(C(=O)Nc4cccc(F)c4)C3)CC2)cc1	none (no result: Pf growth 96h, Pf growth 48h, HCMV antiviral, Sm TGR block)
CC(C)C(C)(C#N)NC(=O)CSc1nnc(-c2ccncc2)n1Cc1ccccc1 (stereo not drawn)	Pf growth 96h 3.7µM, Pf growth 48h inconclusive
COC(=O)CNC(c1ccccc1)c1cc(C)ccc1NS(=O)(=O)c1ccc(C)cc1 (stereo not drawn)	Pf growth 96h 13µM, Pf growth 48h 9.3µM
OC(COc1ccc(CNCCc2ccccc2F)cc1)CN1CCCCC1 (stereo not drawn)	Pf growth 48h 6.6µM
CCCCCCCCCCCCCCCCCCCCCCCCCCCCCC	none (no result: Pf growth 96h, Pf growth 48h, HCMV antiviral, Sm TGR block)
COc1ccccc1NC(=O)COc1ccccc1C(=O)Nc1ccccc1	Pf growth 48h inconclusive, HCMV antiviral -92.9
COc1ccc(N(CCCN2C(=O)c3cccc4cccc(c34)C2=O)C(=O)c2ccncc2)cc1	Pf growth 96h 1.5µM, Pf growth 48h 2.3µM
Cc1ccc(C(=O)C(OC(=O)CNS(=O)(=O)c2ccccc2)c2ccccc2)cc1 (stereo not drawn)	Pf growth 48h inconclusive (no result: FBPA Giardia inh)
CC1=Nc2ccc(Br)cc2C(c2ccccc2)N1CC(=O)O (stereo not drawn)	none (no result: Sm TGR block)
Cc1ccc(NS(=O)(=O)c2cc(C(=O)NCc3ccncc3)ccc2C)cc1	none (no result: FBPA Giardia inh)

Compound activity from PubChem BioAssay.
